The source of these data is PMC5540273 (PLoS ONE, 2017).

One test deals with FYN. Particulars: concentration: 1 μM, replicates: in singlicate; n = 1.
In another test the test system is GAK. Particulars: concentration: 1 μM, replicates: in singlicate; n = 1.
Another test relates to T1, GCN2(Kin.Dom.2,S808G).
T1 construct: gene EIF2AK4
Particulars: concentration: 1 μM, replicates: in singlicate; n = 1.

Another test relates to GRK1. Particulars: concentration: 1 μM, replicates: in singlicate; n = 1.
In a further test the test system is T2, GRK2.
T2 construct: gene ADRBK1
Particulars: concentration: 1 μM, replicates: in singlicate; n = 1.

In another test the test system is T3, GRK3.
T3 construct: gene ADRBK2
Particulars: concentration: 1 μM, replicates: in singlicate; n = 1.

The subject of a further test is GRK4. Particulars: concentration: 1 μM, replicates: in singlicate; n = 1.
The next test relates to GRK7. Particulars: concentration: 1 μM, replicates: in singlicate; n = 1.
In another test the test system is GSK3A. Particulars: concentration: 1 μM, replicates: in singlicate; n = 1.
The next test has as its system GSK3B. Particulars: n = 1.
Where [1] appears, read: concentration: 1 μM, replicates: in singlicate.

Where two headings read alike, the source gives them in different places.
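Further: KINOMEscan kinase panel screen.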

Regarding `O=C(Nc1cccc(Oc2ccc3nc(NC(=O)C4CC4)cn3n2)c1)c1ccccc1C(F)(F)F`, the “%Inh” value in the test with FYN worked out at 33%; in the test on GAK it was 4%; with GCN2(Kin.Dom.2,S808G), 7%; in the test on GRK1, 9%; in the test with GRK2, 0%; in the test on GRK3, 0%. The “%Inh” value in the test on GRK4 turned out to be 46%; with GRK7 it was 0%; in the test on GSK3A, 7%; in the test on GSK3B (setting [1]), 0%.
In the case of `Cc1ccc(C(=O)N2CC[C@@H](O)C2)cc1-n1c(C)cc(OCc2ccc(F)cc2F)c(Br)c1=O`, the “%Inh” value came out at 21% in the test on FYN; 0% in the test on GAK; 0% in the test on GCN2(Kin.Dom.2,S808G); 16% in the test with GRK1; 0% in the test with GRK2; 0% with GRK3. The “%Inh” value in the test with GRK4, in the test on GRK7, in the test on GSK3A and in the test with GSK3B (setting [1]) was 0% each time.
`Cc1cccc(Nc2nc(N[C@H]3CCNC3)ncc2C(N)=O)c1.Cl` [GSK2197149]: the “%Inh” value in the test on FYN is recorded as 43%; with GAK it was 86%; in the test with GCN2(Kin.Dom.2,S808G), 25%; in the test with GRK1, 0%; with GRK2 it was 0%; with GRK3, 0%. For the same molecule, the “%Inh” value with GRK4 was determined as 78%; in the test on GRK7, 0%; in the test with GSK3A, 0%; with GSK3B (setting [1]) it was 0%.
On to `Cn1cc(-c2ccc3c(c2)CCN3C(=O)Cc2cccc(Cl)c2)c2c(N)ncnc21` [GSK2606590], for which the “%Inh” value in the test with FYN is 27%; with GAK, 33%; with GCN2(Kin.Dom.2,S808G) it was 43%; in the test on GRK1, 5%; with GRK2 it was 0%; in the test on GRK3 it was 0%. The “%Inh” value came out at 11% in the test on GRK4, 0% in the test on GRK7, 5% in the test with GSK3A and 3% in the test with GSK3B (setting [1]).
In the case of `Cl.NC(=O)c1cccc(Nc2nccc(Nc3ccc(Oc4c(Cl)cccc4Cl)c(Cl)c3)n2)c1` [GW659009], the “%Inh” value is 66% in the test on FYN; 59% in the test with GAK; 0% in the test on GCN2(Kin.Dom.2,S808G); 0% in the test on GRK1; 0% with GRK2; 39% with GRK3. The “%Inh” value with GRK4 is on record as 4%; in the test with GRK7 it was 0%; in the test on GSK3A it was 0%; in the test on GSK3B (setting [1]) it was 0%.
With `Cn1cc(-c2[nH]c3cc(NC(=O)[C@H](N)C4CCCCC4)cc4c3c2C=NNC4=O)cn1`, the “%Inh” value stood at 89% in the test with FYN; 99.8% in the test on GAK; 99.3% with GCN2(Kin.Dom.2,S808G); 11% in the test on GRK1; 96.9% with GRK2; 100% with GRK3. Further, the “%Inh” value with GRK4 is 97.1%; in the test with GRK7 it was 40%; in the test with GSK3A it was 0%; in the test with GSK3B (setting [1]), 2%.
With `Nc1n[nH]c2cnc(-c3ccccc3)cc12` [SB-642124], the “%Inh” value with FYN was 25%; in the test on GAK, 13%; in the test with GCN2(Kin.Dom.2,S808G) it was 11%; with GRK1, 0%; in the test with GRK2, 0%; in the test with GRK3 it was 42%. The “%Inh” value in the test on GRK4 was found to be 10%; in the test with GRK7, 0%; with GSK3A, 40%; in the test on GSK3B (1 µM), 25%.
As to `COc1cccc(C2=C(Nc3ccc(Cl)c(C(=O)O)c3)C(=O)NC2=O)c1` [SB-390769], the “%Inh” value turned out to be 17% in the test with FYN; 8% with GAK; 100% in the test on GCN2(Kin.Dom.2,S808G); 100% with GRK1; 0% in the test with GRK2; 59% in the test on GRK3. The “%Inh” value in the test with GRK4 is 14%; with GRK7, 0%; in the test with GSK3A, 56%; in the test on GSK3B (1 µM), 34%.
Consider `Cl.c1ccc(-c2ccc3c(Nc4ccc5[nH]ncc5c4)ccnc3c2)nc1` [GW440137], for which the “%Inh” value was 50% with FYN; 68% with GAK; 0% in the test on GCN2(Kin.Dom.2,S808G); 0% in the test on GRK1; 0% in the test on GRK2; 22% in the test on GRK3. Moreover, the “%Inh” value came to 0% in the test with GRK4, 0% in the test on GRK7, 16% with GSK3A and 17% in the test with GSK3B (setting [1]).
With `Nc1ncnc2c1nc(-c1ccccc1)n2-c1ccccc1` [SKF-97293], the “%Inh” value in the test on FYN worked out at 0%; with GAK it was 1%; in the test on GCN2(Kin.Dom.2,S808G), 0%; with GRK1, 36%; with GRK2, 0%; with GRK3 it was 13%. Besides, the “%Inh” value in the test with GRK4 worked out at 13%; in the test on GRK7, 43%; with GSK3A, 0%; in the test on GSK3B (setting [1]) it was 40%.
In the case of `O=C(Nc1cccc(-c2nn3ncccc3c2-c2ccnc(Nc3ccccc3)n2)c1)c1c(F)cccc1F` [GSK198271], the “%Inh” value in the test with FYN came to 85%; in the test with GAK, 31%; in the test on GCN2(Kin.Dom.2,S808G), 33%; in the test with GRK1 it was 0%; with GRK2, 0%; with GRK3, 0%. Also, the “%Inh” value is 1% in the test on GRK4, 0% in the test on GRK7, 16% in the test with GSK3A and 14% in the test on GSK3B (setting [1]).
For `c1ccc(Oc2ccc(Nc3ccnc4cc(-c5ccc(CNCCN6CCOCC6)o5)ccc34)cc2)nc1` [GW567145], the “%Inh” value was found to be 57% with FYN; 82% in the test on GAK; 0% in the test with GCN2(Kin.Dom.2,S808G); 0% in the test on GRK1; 0% in the test on GRK2; 48% with GRK3. In addition, the “%Inh” value with GRK4 came to 0%; with GRK7 it was 0%; in the test on GSK3A, 6%; in the test with GSK3B (setting [1]) it was 0%.
With `Nc1ncc(-c2ccc3nccc(-c4ccncc4)c3c2)cc1S(=O)(=O)N1CCOCC1` [GSK1627798], the “%Inh” value in the test with FYN turned out to be 14%; in the test on GAK, 6%; with GCN2(Kin.Dom.2,S808G), 3%; with GRK1 it was 1%; in the test with GRK2 it was 0%; in the test with GRK3, 17%. Also, the “%Inh” value amounted to 1% with GRK4, 0% with GRK7, 1% in the test on GSK3A and 3% in the test on GSK3B (setting [1]).
With `CC(C)c1nc(-c2cccc(NS(=O)(=O)c3c(F)cccc3F)c2F)c(-c2ccnc(Nc3ccc(N4CCOCC4)nc3)n2)s1` [GSK2008607], the “%Inh” value in the test with FYN worked out at 98.2%; in the test on GAK it was 96.1%; in the test with GCN2(Kin.Dom.2,S808G) it was 100%; in the test on GRK1, 100%; in the test with GRK2, 0%; in the test with GRK3, 0%. In addition, the “%Inh” value in the test on GRK4 came out at 0%; with GRK7, 0%; in the test on GSK3A, 53%; in the test on GSK3B (setting [1]) it was 21%.
On to `CN(C)S(=O)(=O)c1cc(-c2ccc3nccc(-c4cccc(S(N)(=O)=O)c4)c3c2)cnc1N` [GSK1669921], for which the “%Inh” value in the test on FYN was 28%; in the test on GAK, 28%; in the test with GCN2(Kin.Dom.2,S808G), 0%; in the test with GRK1, 5%; in the test with GRK2, 0%; with GRK3, 0%. The “%Inh” value in the test with GRK4 is listed as 12%; in the test with GRK7 it was 8%; in the test with GSK3A, 0%; with GSK3B (setting [1]) it was 3%.
`CCn1c(-c2nonc2N)nc2c(C#CC(C)(C)O)nc(OC[C@H](N)c3ccccc3)cc21` [GSK943949]: the “%Inh” value came out at 0% in the test on FYN; 0% in the test on GAK; 19% in the test with GCN2(Kin.Dom.2,S808G); 14% in the test with GRK1; 11% in the test on GRK2; 0% with GRK3. Besides, the “%Inh” value is listed as 3% in the test with GRK4, 30% with GRK7, 66% in the test with GSK3A and 59% with GSK3B (setting [1]).
